Source: PubChem (Broad Institute)
Only some compounds are listed: those with a hit (about 3.7% of all), similar ones and a draw of the others.
MITF TRPM1 HTS – activators of MITF-driven TRPM1 promoter activity in SK-MEL-5 cells. SK-MEL-5 TRPM1-promoter luciferase, 24 h; % of positive control, neutral wells = 0. activation, % at 12.5 µM. 300,000 tested, 0.75% active. AID 588334;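 active = mean activation of at least 80% with every replicate also reaching 80%; inconclusive = mean reaches 80% but some replicate falls short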;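 also: 0% = neutral control wells and 100% = parthenolide positive control wells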
Wnt bcat act – Wnt/beta-catenin pathway activation | Wnt/beta-catenin reporter cell assay, activator, plate reader | activation, % at 9.35 µM | 300,000 tested, 1.2% active; in the data active = activation above about 30%, passing the limit was not always enough; inconclusive = no clear call, values can overlap the other calls;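 also: 0% = neutral control wells and 100% = positive control wells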
esBAF inh – blocks esBAF chromatin remodeling in mouse ES cells. reporter increase, % at 12.5 µM. 350,000 tested, 2% active. Bmi1-luciferase knock-in reporter, 24 h; 100% = twice the neutral-well signal; in the data active = activation above about 40%; inconclusive = no clear call, values can overlap the other calls;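 also: 0% = median of the plate's neutral control wells and 100% = double that signal; a rise in the Bmi1 reporter signal indicates esBAF inhibition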
MLL AF4-AF9 inh – MLL-AF4/AF9 protein interaction inhibition. P42568. AlphaScreen, biotin-AF4 peptide binding to FLAG-AF9. inhibition, % at 10 µM. 350,000 tested, 0.47% active. AID 651704;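 active = every replicate reaching a set inhibition limit, whatever the replicate mean, cut at about 25% in these data; inconclusive = mean inhibition reaches that limit but some replicates miss it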;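 also: 0% = plate neutral control median and 100% = total signal loss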
Target sequence (P42568 whole entry, looked up): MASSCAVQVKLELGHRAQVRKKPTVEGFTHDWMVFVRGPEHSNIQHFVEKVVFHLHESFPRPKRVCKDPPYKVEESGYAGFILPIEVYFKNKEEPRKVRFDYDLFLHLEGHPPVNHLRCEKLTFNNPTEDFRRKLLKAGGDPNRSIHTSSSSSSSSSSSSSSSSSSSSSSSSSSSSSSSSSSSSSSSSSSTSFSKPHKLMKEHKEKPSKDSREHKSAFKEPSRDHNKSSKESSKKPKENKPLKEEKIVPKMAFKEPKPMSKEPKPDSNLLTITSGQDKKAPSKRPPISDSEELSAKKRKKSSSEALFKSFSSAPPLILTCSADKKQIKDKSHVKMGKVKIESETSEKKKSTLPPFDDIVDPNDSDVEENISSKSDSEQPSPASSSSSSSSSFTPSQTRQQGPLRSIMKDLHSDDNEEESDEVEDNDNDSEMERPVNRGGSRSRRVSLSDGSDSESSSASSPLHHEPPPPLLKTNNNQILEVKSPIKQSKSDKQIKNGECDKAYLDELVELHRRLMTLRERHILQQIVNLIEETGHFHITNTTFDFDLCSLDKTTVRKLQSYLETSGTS
Ecoli rRNA inh – inhibits bacterial ribosomal RNA function over humanized ribosomes | 350,000 tested, 1.6% active | GFP signal change (wild-type ribosome), % (concentration not given with the values) | E. coli WT GFP vs humanized-ribosome RFP mutants, fluorescence, 24 h; hits give low values; DMSO median 0, no signal -100;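 active = significant combined selectivity score with lowered wild-type GFP, culture density cut under 30%, mutant RFP and density less affected; inactive = any of these conditions unmet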
* hit, by the source's call; ? = inconclusive; / = no result shown.

SMILES	MITF TRPM1 HTS	Wnt bcat act	esBAF inh	MLL AF4-AF9 inh	Ecoli rRNA inh
Cc1cccc(N=O)n1	/	-2	/	-6	5
C/C=C/c1cnc2c(c1)C(=O)N([C@H](C)CO)C[C@H](C)[C@@H](CN(C)C(=O)Nc1cccc(OC)c1)O2	/	/	1	-2	1
CCOC(=O)c1cc2cc3ccccc3cc2[nH]1	/	40*	22	4	/
CN(C)CCNc1cccc2sc3ccc(O)cc3c(=O)c12	/	5	/	38*	-55
Cn1ccc2c(N3CCCC3)cc3c(c21)C1CCC3C1 (stereo not drawn)	/	-1	-11	30*	-2
COc1ccc(CCNC(=O)c2ccc(-c3ccc([N+](=O)[O-])cc3Cl)o2)cc1	4	-1	/	-5	-23*
Cc1cc(C(=O)N2CCC(CO)(Cc3cccc(C(F)(F)F)c3)CC2)n[nH]1	0	-1	-2	1	-3
Cc1nn2c(-c3ccccc3)ccnc2c1-c1ccccc1	?	40*	/	/	/
COc1ccc(NC(=O)c2ccc(S(=O)(=O)N(C)C)cc2)cc1	8	1	/	-3	-13
O=C(NC(=S)Nc1cccc(O)c1)C12CC3CC(CC(C3)C1)C2	/	22	47*	16	-63
N#C/C(=C\c1ccc[nH]1)C(=O)Nc1ccccc1Cl	-2	24	28	-3	5
O=C(Nc1ccccc1)Nc1cccc2nsnc12	35	40*	/	-5	-25
O=C(O)CCSc1ncnc2sc(-c3ccccc3)cc12	-66	-4	-82	9	5
CN(CCCC(=O)Nc1ccccc1F)S(=O)(=O)c1ccc(F)cc1	-2	-2	2	-2	-4
Cc1cccc(N/N=C/c2ccc(C)s2)c1	104*	6	74*	9	/
CC(C)(C)c1csc(NC(=O)c2ccncc2)n1	-8	1	/	2	-27
COCC(=O)Nc1ccc2c(c1)OC[C@@H](C)N(Cc1ccccn1)C[C@@H](C)[C@@H](OC)CN(C)C2=O	/	/	0	-5	0
C[C@H](CO)N1C[C@H](C)[C@H](CN(C)S(=O)(=O)c2ccccc2)Oc2ccc(NC(=O)Cc3ccccc3)cc2CC1=O	/	/	0	0	1
c1cncc(-c2noc(-c3cccc4ccccc34)n2)c1	54	16	58*	4	5
COc1cc2ncnc(NCc3ccc4c(c3)OCO4)c2cc1OC	6	-1	2	-4	4
CCCNC(=O)N1C[C@@H]2[C@H](c3ccccc31)[C@@H](CO)N2C(=O)Cc1ccccn1	/	/	-3	-2	-7
COC(=O)c1cc(S(=O)(=O)NCCc2cccc(C)c2)cn1C	6	0	-9	-5	-9
O=C(NCCC1=CCCCC1)c1ccc2c(=O)n3c(nc2c1)CCCCC3	53	-2	43*	-9	-15
O=c1oc(CCCO)cc2ccc(/C=C/c3cccc([N+](=O)[O-])c3)cc12	92*	?	49*	3	1
CCOC(=O)CSC1=C(C#N)C(c2sccc2C)C(C(C)=O)=C(C)N1 (stereo not drawn)	10	-2	/	3	-40*
SMILES	MITF TRPM1 HTS	Wnt bcat act	esBAF inh	MLL AF4-AF9 inh	Ecoli rRNA inh
N#C[C@@H]1[C@H](c2ccc(C3=CCCC3)cc2)[C@H](CO)N1C(=O)c1cccc(F)c1	/	/	3	-1	2
COc1ccc(/C=C(/NC(=O)c2ccc([N+](=O)[O-])cc2)C(=O)NC(C)(C)C)cc1	23	-4	-9	-3	15
C1=C(c2cc3ccccc3cn2)CCCC1	97*	50*	79*	-2	3
Oc1ccccc1/C=N/Nc1cccc2cccnc12	/	67*	50*	/	/
Cc1cccc(NC(=O)c2cc(-c3cc(Cl)ccc3O)n[nH]2)c1	108*	/	71*	/	/
CCCNC(=S)Nc1ccc(Cl)cc1C	-6	-2	/	/	/
